Results: PubChem BioAssay (NCI)
About 83,000 compounds went through this panel and 20% of them were active in at least one assay; those are over-represented in the sample as a whole.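 In brief: 96-well plates, 48 h treatment, single concentration, percent growth endpoint.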 Calls of active or inactive are those of the source. How the source made its calls: active means growth percent below 10; inactive means the rest.

Columns and labels:
Experiment in all cases: NCI-60 one-dose screen, 48 h (100 = growth as untreated, 0 = no growth, -100 = all killed)
Settings in all cases: 10 µM unless noted
[1] = tested on: HCT-15 colon
[2] = tested on: HT29 colon
[3] = tested on: SNB-75 CNS
[4] = tested on: SNB-19 CNS
[5] = tested on: U251 CNS
[6] = tested on: PC-3 prostate
[7] = tested on: SK-MEL-5 melanoma
[8] = tested on: UACC-62 melanoma
[9] = tested on: LOX IMVI melanoma
[10] = tested on: SK-MEL-28 melanoma
[11] = tested on: EKVX NSCLC
[12] = tested on: SN12C renal
[13] = tested on: UO-31 renal
[14] = tested on: TK-10 renal
[15] = tested on: ACHN renal
[16] = tested on: A498 renal
[17] = tested on: CCRF-CEM leukemia
[18] = tested on: MOLT-4 leukemia
[19] = tested on: CAKI-1 renal

Measured: growth

COc1ccc(/C=C(/C(=O)N2CCN(c3ccccc3)CC2)c2cc(OC)c(OC)c(OC)c2)cc1O
active: [5] 8.04% | [7] -13.7% | [16] -3.6% | [17] 8.16% | [18] 8.78%
inactive: [1] 12.8% | [2] 48.4% | [3] 67.8% | [4] 27.1% | [6] 23.4% | [8] 27.1% | [9] 14.7% | [10] 62.3% | [11] 41% | [12] 31.4% | [13] 45.6% | [14] 64% | [15] 33.1%

Cc1n(Cc2ccc3ccccc3n2)cc[n+]1Cc1ccc2ccccc2n1
inactive: [1] 100% | [2] 62% | [3] 65.8% | [4] 54% | [5] 58.8% | [6] 55.8% | [7] 59% | [8] 73% | [9] 81.9% | [10] 72% | [11] 80.7% | [12] 77.9% | [13] 87.3% | [14] 80.8% | [15] 103% | [16] 88.5% | [17] 76.2% | [18] 98.3%

CC(=O)[C@@]1(O)[C@H](C)C[C@H]2[C@@H]3C=C(C)C4=Cc5c(cnn5-c5ccccc5)C[C@]4(C)[C@H]3[C@@H](O)C[C@@]21C
inactive: [3] 40.4% | [4] 70.2% | [7] 38.1% | [10] 43.6% | [11] 13.2% | [12] 41.3% | [14] 34.5% | [15] 42.3%
active: [1] -27.9% | [2] -76.9% | [5] 6.52% | [6] 1.78% | [8] 1.84% | [9] 4.75% | [13] -4.99% | [17] -28%

O=c1[nH]c2cc(Cl)c(Cl)cc2o1
inactive: [1] 101% | [2] 112% | [3] 92.5% | [4] 109% | [5] 95.1% | [6] 64.6% | [7] 115% | [8] 92.8% | [9] 99.4% | [10] 116% | [11] 68.3% | [12] 95.5% | [13] 99.6% | [14] 113% | [15] 104% | [16] 92.7% | [17] 118% | [18] 106%

Cc1n(Cc2ccc3ccccc3n2)cc[n+]1Cc1ccc2ccccc2c1
active: [2] 6.64% | [3] -2.2% | [4] 7.14% | [7] -87.6% | [8] -26.6% | [9] -43.7% | [12] 1.98% | [16] -2.15% | [18] 5.13%
inactive: [1] 86.8% | [5] 14% | [6] 10.4% | [10] 16.1% | [11] 48.3% | [13] 81% | [14] 37.8% | [15] 88.5% | [17] 16.3%

CC(=O)OC1Oc2cc(C)c(C)cc2-c2oc(=O)c(-c3cc4ccccc4oc3=O)cc21 (stereo unspecified)
inactive: [1] 117% | [2] 110% | [3] 92.5% | [4] 116% | [5] 66.6% | [6] 91.9% | [7] 115% | [8] 102% | [9] 84.7% | [10] 152% | [11] 115% | [12] 114% | [13] 96.2% | [14] 156% | [15] 71.9% | [16] 75% | [17] 94%

O=c1[nH]cnc2nc[nH]c12
active: [18] -45.9%
inactive: [1] 107% | [2] 97.9% | [3] 90.8% | [4] 107% | [5] 103% | [6] 135% | [7] 102% | [8] 102% | [9] 98.4% | [10] 97.9% | [11] 81.6% | [12] 96.7% | [13] 94.2% | [14] 115% | [15] 103% | [16] 87.9% | [17] 120%

Cc1ccc(NC(=O)c2nc(S(C)=O)oc2-c2ccc(F)cc2)cc1Nc1nccc(-c2cccnc2)n1 (stereo unspecified)
inactive: [3] 95.6% | [4] 74.2% | [5] 39.2% | [6] 72.9% | [7] 68.3% | [8] 65% | [10] 76.5% | [11] 73.8% | [12] 38.7% | [13] 84.5% | [14] 130% | [15] 31.5% | [16] 107%
active: [1] 0.45% | [2] 1.98% | [9] -72.1% | [17] 2.57% | [18] 0.215%

O=C1OC(c2ccc(-c3ccccc3)cc2)=C/C1=C/c1c(Cl)cccc1Cl
inactive: [1] 83.7% | [2] 101% | [3] 85.1% | [4] 105% | [5] 102% | [6] 91.8% | [7] 101% | [8] 85.5% | [9] 103% | [10] 101% | [11] 86% | [12] 95.3% | [13] 81.1% | [14] 88% | [15] 105% | [16] 93.5% | [18] 97.8%
active: [17] -14%

c1ccc(-c2[nH]c3ccccc3c2-c2ccccc2)cc1
inactive: [1] 79.6% | [2] 88.4% | [3] 84.7% | [4] 97.5% | [5] 87.8% | [6] 79.4% | [7] 104% | [8] 75.8% | [9] 79.8% | [10] 119% | [11] 77.1% | [12] 91.8% | [13] 88.6% | [14] 107% | [15] 93.2% | [16] 92.8% | [17] 47.6% | [18] 66.2%

O=C(O)Cn1ccc2ccccc21
inactive: [1] 111% | [2] 106% | [3] 91.1% | [4] 98.9% | [5] 108% | [6] 101% | [7] 98.7% | [8] 104% | [9] 91.8% | [10] 134% | [11] 102% | [12] 113% | [13] 76.4% | [14] 153% | [15] 99.9% | [16] 110% | [17] 98.4%

COc1cc(-c2csc(NC(=O)Nc3cccc(C(F)(F)F)c3)n2)cc(OC)c1OC
inactive: [1] 30.9% | [2] 62.6% | [3] 62.4% | [4] 46.1% | [5] 34.1% | [6] 18.6% | [7] 28.7% | [8] 40% | [9] 62.3% | [10] 72.8% | [11] 38.3% | [13] 46% | [14] 49.4% | [15] 31.3% | [19] 48.2% | [16] 59.1% | [17] 28.1% | [18] 18.1%

CN(C)CCOc1nc2c3cccnc3cc(-c3cccc(Cl)c3)c2c2ncccc12
inactive: [3] 38.2% | [4] 26.4% | [5] 11.2% | [6] 22.4% | [11] 34.3% | [13] 38.2% | [14] 28.5% | [19] 28.1% | [16] 43.7%
active: [1] -10.9% | [2] 1.5% | [7] 1.23% | [8] -75.6% | [9] -94.5% | [10] -81.6% | [15] 6.48% | [17] 6.83% | [18] -9.06%

Nc1nc2c(c3ncccc13)C(c1ccccc1)Cc1ncccc1-2 (stereo unspecified)
inactive: [1] 46.1% | [2] 56.9% | [3] 71.2% | [4] 91.8% | [5] 72.2% | [6] 73.9% | [7] 53.1% | [8] 59.4% | [9] 70.9% | [10] 83.5% | [11] 78.8% | [13] 61.1% | [14] 89.9% | [15] 84.4% | [19] 77.2% | [16] 78.2% | [17] 72.3% | [18] 65.8%

Clc1ccc(Nc2ncnc3c2sc2ncccc23)c(Cl)c1
active: [9] 4.08% | [13] -11.7% | [15] 9.32% | [18] 8.22%
inactive: [1] 47.7% | [2] 39.4% | [3] 42.3% | [4] 27.4% | [5] 27% | [6] 49.5% | [7] 28% | [8] 12.7% | [10] 65.9% | [12] 20.4% | [14] 59.6% | [19] 15.1% | [16] 26.7% | [17] 16.6%

Cc1nc2ccc(Nc3nc(N4CCOCC4)nc(N4CCN(C)CC4)n3)cc2n1Cc1ccccc1
inactive: [1] 87.4% | [2] 53% | [3] 62.4% | [4] 112% | [5] 73.5% | [6] 90% | [7] 71.4% | [8] 107% | [9] 74.7% | [10] 64.1% | [12] 113% | [13] 62.7% | [14] 87.2% | [15] 94.7% | [19] 102% | [16] 40.6% | [17] 79.9%

COc1cccc(Cn2c(-c3nonc3NC(C)=O)nc3ccccc32)c1
inactive: [1] 34.9% | [2] 21.5% | [3] 10.1% | [4] 71.3% | [5] 27.1% | [6] 21.4% | [7] 28.4% | [8] 45.2% | [9] 50.2% | [10] 57.3% | [12] 48.4% | [13] 36% | [14] 26.6% | [15] 42.8% | [19] 24% | [17] 41% | [18] 38.7%
active: [16] -0.794%
